Source: PubChem BioAssay AID504848 (National Center for Advancing Translational Sciences (NCATS), 2011)
Out of some 2,300 compounds screened, about 1,400 (61%) were called active. Not shown: some 29% with an inconclusive outcome. Calls come from the whole dose curve; as a rule, active = well fitted inhibition curve with a large enough effect; inconclusive = small, poorly fitted or top-dose-only effect, or effect the other way; inactive = no such curve, though single readings can be large or run the other way. The set was probably picked from earlier hits. The list shows a part of the results. Square brackets hold non-standard residues; d marks the D form. Peptide text beside a SMILES is read from it. * marks the point of attachment. ξ: configuration not given here. ξF = NC(Cc1ccccc1)C(=O)O; Cbz = O=C(OCc1ccccc1)*

test: Confirmation screen for delayed death inhibitors of the malarial parasite plastid, 96 hour incubation; note: nearly all actives have a fitted effect of over 60% in size; settings: P. falciparum luciferase growth in erythrocytes; series mostly up to 28.7 µM; activity change, negative = inhibition: at the top concentration
Method in brief: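 Two-generation (96 h, 37 C) exposure of P. falciparum carrying an integrated firefly luciferase reporter in erythrocytes, 0.1% parasitemia and 2% hematocrit final, Albumax-supplemented RPMI. Luminescence decrease measures growth inhibition.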
% is set by controls: 0 for no effect and ±100 for the full control effect; potency is the fitted concentration of half-maximal effect.

Row | SMILES | Potency | activity change, negative = inhibition
1 | CC(C)C[C@H](NC(=O)c1[nH]cnc1C(=O)Nc1ccc(CNC(=O)OC(C)(C)C)cc1)C(=O)OC(C)(C)C | 4.47 µM (active) | –
2 | CCC(CC)N1CCN(Cc2nc3ccc([N+](=O)[O-])cc3c(=O)n2-c2ccccc2F)CC1 | – | -22.7% (inactive)
3 | O=C(c1ccccc1Br)N1CCN(c2ccccn2)CC1 | – | -19.7% (inactive)
4 | O=C(CSc1nc2c(sc3ccccc32)c(=O)n1-c1ccccc1)NCc1ccco1 | 12.6 µM (active) | –
5 | CCN(CC)C(=O)C1CCCN(C(=O)c2cc(COc3ccc4ncccc4c3)on2)C1 (configuration not stated) | 11.2 µM (active) | –
6 | CCC(=O)N1CCc2cc(S(=O)(=O)N3CCCCCC3)ccc21 | 12.6 µM (active) | –
7 | Cc1ccc(NC(=O)COc2ccccc2C#N)cc1S(=O)(=O)N1CCCCCC1 | 12.6 µM (active) | –
8 | COc1ccc(S(=O)(=O)N/N=C(/C)c2ccco2)cc1 | – | -15.7% (inactive)
9 | COc1ccc2c(c1)c(C(=O)N/N=C/c1ccc(OC)c(OC)c1)c(C)n2C | 8.91 µM (active) | –
10 | O=C(NCCN1CCN(c2ccc([N+](=O)[O-])cc2)CC1)NCc1ccccc1 | 12.6 µM (active) | –
11 | CSC1=NC(C)(C)C=C(/C=C/c2ccc(Cl)cc2)N1 | 4.47 µM (active) | –
12 | CCOc1ccc(N(C(=O)c2snc(C(N)=O)c2N)C(C(=O)NCC2CCCO2)c2c[nH]c3ccccc23)cc1 (configuration not stated) | 2.82 µM (active) | –
13 | Cc1cccc(-c2c(NC(=O)c3ccco3)oc3ccc(Cl)cc3c2=O)c1 | – | -13.7% (inactive)
14 | C=CCn1c(C)cc(C2=NNC(=NCc3ccccc3)SC2)c1C | 14.1 µM (active) | –
15 | COc1cc(/C=C2\COC/C(=C\c3ccc(O)c(OC)c3)C2=O)ccc1O | 3.55 µM (active) | –
16 | O=C1c2ccccc2-n2c1nc1ccccc1c2=O | 0.501 µM (active) | –
17 | COc1cc(OC)c(OC)cc1CN1CCN(C(=O)c2cccc3ccccc23)CC1 | 10 µM (active) | –
18 | COc1cc([N+](=O)[O-])c(OC)cc1SCc1n[nH]c(=S)n1-c1ccc(F)cc1 | 15.8 µM (active) | –
19 | Cc1ccc(NC(=O)C(=Cc2ccc(C(=O)O)cc2)C(=O)Nc2ccc(C)cc2C)c(C)c1 | 6.31 µM (active) | –

Row | SMILES | Potency | activity change, negative = inhibition
20 | Cc1onc(NC(=O)c2ccc([N+](=O)[O-])o2)c1Br | 11.2 µM (active) | –
21 | CCc1ccccc1Nc1nc(N)nc(COC(=O)CCNS(=O)(=O)c2ccccc2)n1 | 12.6 µM (active) | –
22 | COc1ccc(C)cc1N(CC(=O)Nc1ccc(S(=O)(=O)N2CCCC2)cc1)S(C)(=O)=O | 8.91 µM (active) | –
23 | C=C[C@]1(C)C[C@@H](OC(=O)CSCCN(CC)CC)[C@]2(C)C(C)CC[C@]3(CCC(=O)[C@H]32)[C@@H](C)[C@@H]1O (some centres not stated) | 2 µM (active) | –
24 | O=C1N=C(N2CCN(c3ccccc3)CC2)S/C1=C/c1cccs1 | 12.6 µM (active) | –
25 | O=C(/C=C/c1cccnc1)c1ccc(O)cc1 | 11.2 µM (active) | –
26 | COc1cc2c(cc1OC)[C@@H](NC(=O)C(C)C)[C@H](OCc1ccccc1)C2 | – | -82.6% (inactive)
27 | COc1ccc(/C=C2\CN(Cc3ccccc3)C/C(=C\c3ccc(OC)c(O)c3)C2=O)cc1O | 0.708 µM (active) | –
28 | CCOC(=O)CNC(=O)C(Cc1ccccc1)NC(=O)OCc1ccccc1 (configuration not stated) (Cbz-[ξF]-Gly-OEt) | – | -6.51% (inactive)
29 | Cc1onc(-c2c(Cl)cccc2Cl)c1C(=O)NC1CCCCC1 | 11.2 µM (active) | –
30 | CCOc1ccc(CN2CCN(Cc3ccc4cc(F)ccc4n3)CC2CCO)cc1 (configuration not stated) | 14.1 µM (active) | –
31 | O=C(c1ccco1)N1CCN(C(=O)C2CCCc3c2[nH]c2ccc(Cl)cc32)CC1 (configuration not stated) | 12.6 µM (active) | –
32 | O=C(Nc1nc(-c2ccccn2)cs1)C1COc2ccccc2O1 (configuration not stated) | 6.31 µM (active) | –
33 | COc1ccc(C(C)=O)cc1CSc1nc2ccccc2c(=O)n1-c1ccccc1C | 7.94 µM (active) | –
34 | CCCCOc1ccc(NC2=NC3(CCCC3)N=C(N)N2)cc1 | 0.708 µM (active) | –
35 | CC(C)c1[nH]nc2c1C(C1C=CCCC1)C(C#N)=C(N)O2 (configuration not stated) | 14.1 µM (active) | –
36 | Cc1ccc(-n2c(SCC(=O)Nc3ncc(Cl)cc3Cl)nc3ccccc32)cc1 | 11.2 µM (active) | –
37 | CCOc1ccc(CCn2c(-c3ccco3)nc3ccccc3c2=O)cc1OCC | 10 µM (active) | –
38 | CCOC(=O)C(CC)(CC)C(=O)/C=C/c1ccc(Br)cc1 | 6.31 µM (active) | –

Row | SMILES | Potency | activity change, negative = inhibition
39 | COc1ccc(/C=C/C(=O)c2ccccc2)cc1Cn1nnc2ccccc21 | 6.31 µM (active) | –
40 | CCOc1ccccc1N(CC(=O)Nc1ccc(S(=O)(=O)N2CCCC2)cc1)S(C)(=O)=O | 11.2 µM (active) | –
41 | O=C(O)CCn1c(-c2ccccc2)cc2c1CCCC2=O | – | -11.5% (inactive)
42 | CCC(=O)c1ccc(OCC(O)CNC(C)c2ccccc2)cc1 (configuration not stated) | 11.2 µM (active) | –
43 | COc1ccccc1Nc1nnc(SCC(=O)Nc2nc(-c3ccc(F)cc3)cs2)s1 | 10 µM (active) | –
44 | Cc1cc(NC(=O)COC(=O)c2ccccc2S(=O)(=O)N(C)c2ccccc2)no1 | 7.94 µM (active) | –
45 | CN(CCCNC(=O)c1ccc(CS(=O)c2ccc(Br)cc2)o1)Cc1ccccc1 (configuration not stated) | 1.78 µM (active) | –
46 | CC(=O)c1ccc[n+](CC(=O)NC(C)c2ccccc2)c1 (configuration not stated) | 4.47 µM (active) | –
47 | COc1ccc(C(=O)/C=C/c2ccc(OC)c(O)c2)c(F)c1 | 11.2 µM (active) | –
48 | Cc1cccc(/C=C/C(=O)c2ccc(NC3=NCCCS3)cc2)c1 | 11.2 µM (active) | –
49 | C(=N\N(c1ccccc1)c1ccccc1)/c1ccccn1 | – | -39.2% (inactive)
50 | COc1ccc(OC)c(C(=O)NC2CC(C)(C)Cc3c2cnn3-c2ccccc2)c1 (configuration not stated) | 11.2 µM (active) | –
51 | Cc1onc(-c2c(Cl)cccc2Cl)c1C(=O)Nc1nc(C(C)(C)C)cs1 | 6.31 µM (active) | –
52 | COc1ccc(S(=O)(=O)N2CCCN(S(=O)(=O)c3ccc(OC)c(C)c3)CC2)cc1C | 12.6 µM (active) | –
53 | C/C(=N\NC(=O)c1cccc(S(=O)(=O)N2CCOCC2)c1)c1ccc(O)cc1 | 1 µM (active) | –
54 | O=C(CCl)Nc1cccc(S(=O)(=O)NC2=NCCC2)c1 | 0.794 µM (active) | –
55 | N#Cc1cc(S(=O)(=O)c2ccccc2)c(N)[nH]c1=O | – | -5.71% (inactive)
56 | O=C(c1cccc(S(=O)(=O)N2CCc3ccccc32)c1)N1CCN(c2ccccc2)CC1 | 11.2 µM (active) | –
57 | CSc1ccc(CNc2cccc3ccccc23)cc1 | – | -25.4% (inactive)
